# Reference: PubChem BioAssay (NCATS)
# Inconclusive results are not listed. A call without a number means that no potency is given here. Calls of active or inactive are those of the source. The call rests on the fitted dose curve; in most records, active means well fitted inhibition curve with a large enough effect; inconclusive means small, poorly fitted or top-dose-only effect; inactive means no such curve, though single readings can be large or run the other way.
# Molecular target: Cytochrome P450 3A7 (Homo sapiens) (UniProt P24462)
# Sequence (P24462 whole entry, looked up): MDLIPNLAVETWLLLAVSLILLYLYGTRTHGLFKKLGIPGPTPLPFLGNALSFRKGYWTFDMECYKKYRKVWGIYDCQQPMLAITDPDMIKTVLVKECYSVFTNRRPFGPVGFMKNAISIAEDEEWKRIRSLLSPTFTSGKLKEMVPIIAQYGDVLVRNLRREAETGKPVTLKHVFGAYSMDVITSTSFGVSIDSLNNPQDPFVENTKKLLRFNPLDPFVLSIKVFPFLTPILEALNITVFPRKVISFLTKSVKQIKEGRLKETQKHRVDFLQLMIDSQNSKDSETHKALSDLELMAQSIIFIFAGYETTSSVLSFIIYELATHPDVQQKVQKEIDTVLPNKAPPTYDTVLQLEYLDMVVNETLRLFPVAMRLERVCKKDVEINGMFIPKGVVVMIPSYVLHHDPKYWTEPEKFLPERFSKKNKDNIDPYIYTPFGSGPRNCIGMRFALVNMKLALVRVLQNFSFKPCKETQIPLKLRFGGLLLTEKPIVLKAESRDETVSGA
# Test: Cytochrome P450 family 3 subfamily A member 7 (CYP3A7) small molecule antagonists: luciferase biochemical qHTS assay (AID 1963596); further: nearly all actives have a fitted effect of over 40% in size
# Conditions: P450-Glo CYP3A7 enzyme luminescence, 1 h; series mostly up to 57.4 µM
# In short: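 Recombinant CYP3A7 P450-Glo luminescent assay: enzyme-proluciferin substrate mix preincubated with compound 10 min at room temperature, reaction started with NADPH regeneration system for 1 h. Luciferin detected by luminescence; ketoconazole as positive control.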
row,SMILES,Potency
1,O=C(N1CCOCC1)N1CCN(c2ccc(Cl)cc2)CC1,inactive
2,CCCCCn1cc(C(=O)c2cccc3ccccc23)c2ccccc21,inactive
3,CN1CCN(C(=O)O[C@H]2c3nccnc3C(=O)N2c2ccc(Cl)cn2)CC1,inactive
4,Cc1sc2c(c1C)C(c1ccc(Cl)cc1)=NC(CC(=O)Nc1ccc(O)cc1)c1nnc(C)n1-2 (stereo not drawn),inactive
5,c1ccc([C@@H]2C[C@H]2NC2CCNCC2)cc1,inactive
6,CN=C(NS(=O)(=O)c1ccc(Cl)cc1)N1C[C@H](c2ccccc2)C(c2ccc(Cl)cc2)=N1,inactive
7,CCOC(=O)c1ccccc1C(=O)OCC,inactive
8,CN(Cc1cccc(-c2ccncc2)c1)C(=O)Oc1ccc(-c2ccc(C(N)=O)cc2)cc1,inactive
9,CC(Cc1ccccc1)NC=O (stereo not drawn),inactive
10,C#CC(C)(O)CC (stereo not drawn),inactive
11,CCCCNC(C)(C)[P+](=O)O,inactive
12,CN1C(=O)C(Cc2ccc3ccccc3c2)N=C(c2ccc(O)cc2)c2cc(Cl)ccc21 (stereo not drawn),inactive
13,NCC(O)c1cccc(O)c1 (stereo not drawn),inactive
14,O=[As]O[As]=O (stereo not drawn),inactive
15,CCNCC(O)c1cccc(O)c1 (stereo not drawn),inactive
16,COC(=O)c1ccccc1C(=O)OC,inactive
17,Cc1c(Cl)cccc1S(=O)(=O)Nc1nc(CC(=O)N2CCN(C)CC2)cs1,inactive
18,COc1ccsc1CNCC[C@@]1(c2ccccn2)CCOC2(CCCC2)C1,inactive
19,C#CCN(C)[C@H](C)Cc1ccccc1,inactive

row,SMILES,Potency
1,NCCS[As](SCCN)c1ccc(Nc2nc(N)nc(N)n2)cc1,inactive
2,CCCCCCCCOC(=O)c1ccccc1C(=O)OCCCCCCCC,inactive
3,Cn1c(CCCC(=O)O)nc2cc(N(CCCl)CCCl)ccc21,inactive
4,CCCCc1ccc(C(=O)O)nc1,inactive
5,c1cncc(OC[C@@H]2CCN2)c1,inactive
6,CCOc1cc(C=O)ccc1O,inactive
7,COc1cc(N2CCN(C)CC2)ccc1N,inactive
8,CCCC(C)(COC(N)=O)COC(=O)NC(C)C (stereo not drawn),inactive
9,CCOCCOC(C)=O,inactive
10,C=CCC1(CC(C)C)C(=O)NC(=O)NC1=O,inactive
11,O=C(Oc1ccc([N+](=O)[O-])cc1)N1CCN(Cc2cccc(Oc3ccccc3)c2)CC1,inactive
12,CC(=O)NCCCOc1ccc(C(=O)N2CCC(N3C(=O)CCc4ccccc43)CC2)cc1,inactive
13,Cc1ccccc1CN1CCC(N2CCC(n3c(=O)[nH]c4ccccc43)CC2)CC1,inactive
14,N#Cc1ccc([C@H]2CCCC[C@H]2O)cc1C(F)(F)F,inactive
15,CNC(=O)NC(O)C(Cl)(Cl)Cl (stereo not drawn),inactive
16,O=C(CC1NCCC[C@H]1O)Cn1cnc2cc(Br)c(Cl)cc2c1=O (stereo partly drawn),inactive
17,CC(N)Cc1c[nH]c2ccccc12 (stereo not drawn),inactive
18,COc1ccc(OC)c(C(O)C(C)N)c1 (stereo not drawn),inactive
19,NCCCCCNC1(c2ccccc2)CCCCC1,inactive
